# Test results reported in PubChem BioAssay AID1851 (National Center for Advancing Translational Sciences (NCATS), 2009).
# Values joined by “and” are separate entries in the source; they are usually repeats but may differ in a detail not shown here. Equal values may be shown once. In all, about 16,000 compounds went through this assay and about 5,100 (32%) were called active. Inconclusive results (about 25%) are left out. Calls follow the shape of the dose curve; as a rule, active = well fitted curve in the direction sought with a large enough effect; inconclusive = small, poorly fitted or top-dose-only effect, or effect the other way; inactive = no such curve, though single readings can be large or run the other way. The list shows a part of the results.
# Molecular target: Cytochrome P450 3A4 (Homo sapiens) (UniProt P08684)
# Sequence (P08684 whole entry, looked up): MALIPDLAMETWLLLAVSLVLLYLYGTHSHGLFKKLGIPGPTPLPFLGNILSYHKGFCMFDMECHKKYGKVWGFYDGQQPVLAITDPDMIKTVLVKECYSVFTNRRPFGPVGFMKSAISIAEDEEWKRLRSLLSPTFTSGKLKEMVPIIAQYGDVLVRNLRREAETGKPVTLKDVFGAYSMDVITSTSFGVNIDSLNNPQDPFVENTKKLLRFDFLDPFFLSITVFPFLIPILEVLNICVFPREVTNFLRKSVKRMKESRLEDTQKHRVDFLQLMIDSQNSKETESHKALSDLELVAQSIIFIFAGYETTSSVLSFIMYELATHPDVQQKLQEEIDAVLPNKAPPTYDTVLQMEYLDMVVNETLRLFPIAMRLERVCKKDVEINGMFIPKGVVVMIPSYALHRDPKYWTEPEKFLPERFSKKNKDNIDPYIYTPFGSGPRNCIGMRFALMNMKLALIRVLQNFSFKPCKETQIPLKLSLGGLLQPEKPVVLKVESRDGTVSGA
# Assay: Cytochrome panel assay with activity outcomes
# Settings: recombinant CYP, pro-luciferin dealkylation, luminescence, p450-cyp3a4; series mostly up to 57.1 µM
# % is scaled to controls: 0 for no effect and ±100 for the full control effect.
Compound,AC50,"activity, negative = inhibition"
Clc1ccccc1-c1nc(N2CCNCC2)c2ccccc2n1,25.1 µM (active),
C[N+]1(CC(=O)OCCCc2ccccc2)CCOCC1,inactive,
CCCC(=O)Nc1c2c(nn1-c1ccc(C)cc1C)CSC2,7.08 µM (active),
O=C1NC(O)=NC1(c1ccccc1)c1ccccc1,inactive,
O=C(CCCCn1c(=S)[nH]c2ccsc2c1=O)NCc1ccco1,7.08 µM (active),
Cc1noc(NS(=O)(=O)c2ccc(N)cc2)c1C,inactive,
COc1cc(/C=N\Nc2nc3ccccc3[nH]2)cc(OC)c1OC,,-13.5% [at 2.29 µM] (inactive)
Cc1ccccc1-c1nccc(NCCN2CCOCC2)n1,25.1 µM (active),
CN(C)c1ccc(-c2nc3n(n2)C(c2cccnc2)C2=C(CC(C)(C)CC2=O)N3)cc1 (stereo not given),2.24 µM (active),
Cc1cc(NC(=O)CSc2nc3ccccc3c(=O)n2CCCC(=O)NCc2ccco2)n[nH]1,3.55 µM (active),
Cc1c(Cl)c(S(N)(=O)=O)cc(S(N)(=O)=O)c1NC(=O)c1ccc(Cl)cc1,,3.55% [at 11.4 µM] (inactive)
COc1ccc(NC(=O)CSc2nnc(C3CC3)n2N)cc1,,-8.56% [at 11.4 µM] (inactive)
O=S(=O)(c1ccccc1S(=O)(=O)N1CCCCC1)N1CCCCC1,8.91 µM (active),
COc1ccc(C(=O)Nc2ccc(OCC(F)(F)C(F)F)c(C(F)(F)F)c2)cc1OC,inactive,
O=C(O)/C=C\[C@H](O)c1ccc(Cl)cc1,inactive,
O=c1cnc2cnc(N3CCOCC3)nc2n1C1CC1,inactive,
NNC(=O)CCc1ccc2ccc3ccccc3c2c1,0.398 µM (active),
O=C(CCc1nc2ccccc2c(=O)[nH]1)OCC(=O)N1CCN(S(=O)(=O)c2ccccc2)CC1,7.94 µM (active),
COC(=O)c1[nH]c2ccc(Br)cc2c1NC(=O)CN1CCN(C2CCCCC2)CC1,14.1 µM (active),
CN(C)Cc1ccccc1-c1ccc2ncnc(N3CCOCC3)c2c1,20 µM (active),

Compound,AC50,"activity, negative = inhibition"
O=C(O)[C@@H](O)c1ccc(F)cc1,,-5.47% [at 11.4 µM] (inactive)
Cc1noc(NS(=O)(=O)c2ccc(N/C=C\C(=O)c3ccc4c(c3)OCO4)cc2)c1C,14.1 µM (active),
COc1ccc(C(=O)NCS(=O)(=O)c2ccc(C)cc2)cc1,14.1 µM (active),
CC1CCN(C(=O)CSc2nc3cccnc3n2C)CC1,inactive,
C/C(CCN1CCc2nc(-c3ccccc3)c(-c3ccccc3)cc2C1)=N\O[C@@H](C)CN1CCCCc2nc(C)c(C)cc21,3.98 µM (active),
CCn1c(=O)cc(OCC(=O)Nc2cccnc2)c2ccccc21,7.08 µM (active),
Cc1ccc2[nH]c(=O)c(NC(N)=S)nc2c1,inactive,
COc1ccc(C2=Nc3cccc4cccc(c34)N2)cc1,inactive,
O=C(c1ccncc1)N1CCC[C@@]2(CCN(c3ccccc3)C2)C1,3.16 µM (active),
Cc1ccc(NC(=O)/C(=C\c2ccc3c(c2)OCO3)NC(=O)c2ccco2)cc1,2.51 µM (active),
NC(N)=N/N=C\c1ccc(O)c(C(=O)O)c1,,-5.15% [at 11.4 µM] (inactive)
O=C(O)CCCSc1ccccc1,,5.11% [at 11.4 µM] (inactive)
O=C(O)C1=C/C(=C(/c2ccccc2)c2cc(C(=O)O)c(O)c3ccccc23)c2ccccc2C1=O,,6.76% [at 11.4 µM] (inactive) and -24.1% [at 11.4 µM] (inactive)
Cn1c(=S)c2[nH]c(SCCCc3ccccc3)nc2n(C)c1=O,,-26.2% [at 11.4 µM] (inactive)
O=C1c2ccccc2S(=O)(=O)N1CCCCN1CCN(c2ncccn2)CC1,inactive,
O=C(/C=C/c1ccc(Cl)cc1)NCCSc1ccccc1,inactive,
O=P(O)(CCc1ccccc1)C(O)c1ccccc1 (stereo not given),,2.84% [at 11.4 µM] (inactive)
Cc1ccc(S(=O)(=O)NC(=O)NN2C[C@H]3CCC[C@@H]3C2)cc1,,10.8% [at 25.6 µM] (inactive)
CN1Cc2c(C(=O)OC(C)(C)C)ncn2-c2ccsc2C1=O,inactive,
COC(=O)c1sccc1NC(=O)c1cc(-c2cc(C)ccc2C)nc2ccccc12,4.47 µM (active),

Compound,AC50,"activity, negative = inhibition"
O=C(O)c1nnsc1-c1csnn1,,-19.7% [at 11.4 µM] (inactive)
COc1ccc(S(=O)(=O)N/N=C(/C)c2cccc(NC(=O)c3ccccc3Cl)c2)cc1,2.24 µM (active),
Cc1cc(NCCO)c2ccccc2n1,inactive,
COC(=O)c1ccccc1NC(=O)C(CCS(C)(=O)=O)NC(C)=O (stereo not given),inactive,
C[C@@H](C[N+](C)(C)C)OC(N)=O,inactive,
N=c1c(C(=O)NC2CCCC2)cc2c(=O)n3ccccc3nc2n1C1CCCC1,inactive,
O=C(O)Cc1nn(Cc2ccc(Br)cc2F)c(=O)c2ccccc12,inactive,
O=C(N/N=C1/C[C@@H](O)[C@@H](O)[C@@H]2[C@@H]3C(=O)N(Cc4ccccc4)C(=O)[C@H]3CC[C@@H]12)OCc1ccccc1,,-17.8% [at 11.4 µM] (inactive)
Cc1cc(N)n2ncc(-c3ccc(Cl)cc3)c2n1,15.8 µM (active),
Cc1cc(C)cc(N(C(=O)c2ccccn2)C(C(=O)NC2CCCCC2)c2cccs2)c1 (stereo not given),5.01 µM (active),
CC(=O)c1cccc(NC(=O)Oc2ccccc2)c1,inactive,
Cc1noc(C)c1COc1ccc(C(=O)NCC2CCCO2)cc1 (stereo not given),inactive,
COc1ccc(Br)cc1C(=O)Nc1ccc(Cc2ccncc2)cc1,0.708 µM (active),
CN(Cc1ccco1)c1ncncc1-c1ccccc1Cl,0.501 µM (active),
COc1ccccc1-c1cncnc1N1CCN(C)CC1,2.51 µM (active),
O=C(COC(=O)c1ccccc1Nc1cccc(C(F)(F)F)c1)NCc1ccco1,22.4 µM (active),
Cn1nnnc1SCC(=O)Nc1ccccc1[N+](=O)[O-],inactive,
N=c1nc(N2CCCCC2)cc(N)n1O,inactive,
COc1ccc(OC)c(-c2cc(C(=O)O)c3cc4ccccc4cc3n2)c1,,6% [at 11.4 µM] (inactive)
Cc1cccc(CSCCNC(=O)c2ccc(N(C)S(=O)(=O)c3ccccc3)cc2)c1,3.98 µM (active),
